# In PubChem BioAssay (NCATS):
# The source made the active and inactive calls. How the calls were made is not given here.
# Tested on: HIV-1 nucleocapsid protein NCp7 (binding to TG oligonucleotide)
# Experiment: HIV Nucleocapsid (AID 346);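 further: potency is for inhibitors that block NC binding and lower polarization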
# Conditions: HIV-1 NC / fluorescein-TGTGTGTG probe, fluorescence polarization
# Outline: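 Fluorescence polarization readout: labelled TG4xF oligo (10 nM) with 100 nM nucleocapsid protein, high-salt (250mM NaCl) Hepes pH 7.5 buffer containing zinc and fresh reducing agents. Compounds added by pin tool; incubation 1 hr, room temperature.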
# Potency means the concentration at half of the fitted maximal effect.
row,SMILES,Potency
1,Cc1cnc(CNc2ncncc2-c2cccc(C#N)c2)cn1,> 20 µM (inactive)
2,COC(=O)N1CCC2(CCCN(c3cccc(-c4ccccc4)c3)C2)CC1,> 20 µM (inactive)
3,COc1ccccc1-c1nccc(N2CCN(C)CC2)n1,> 20 µM (inactive)
4,COc1ccc(-c2nc3cnc(Oc4cccc(Cl)c4)nc3n(C[C@H]3CCCO3)c2=O)cc1,> 20 µM (inactive)
5,COc1ccccc1CN1CC2(CCN(C(=O)c3cccc(F)c3)CC2)C1,> 20 µM (inactive)
6,FC(F)(F)c1cc(CN2CC3(CCNCC3)C2)cc(C(F)(F)F)c1,> 20 µM (inactive)
7,CN(C)C(=O)c1ccc(-c2ccc3ncnc(NCc4cccnc4)c3c2)cc1,> 20 µM (inactive)
8,COc1cccc(-c2cncnc2NCc2cnc(C)cn2)c1,> 20 µM (inactive)
9,COc1ncc2nc(-c3cccc(C#N)c3)c(=O)n(CCC#N)c2n1,> 20 µM (inactive)
10,Cc1nc2cnc(N3CCNCC3)nc2n(Cc2cccs2)c1=O,> 4 µM (inactive)
11,COc1cccc(-c2nccc(NCc3ccc(OC)cc3OC)n2)c1,> 20 µM (inactive)
12,COCCn1c(=O)c(-c2ccc(Cl)cc2)nc2cncnc21,> 20 µM (inactive)
13,COc1ncc2nc(-c3cc(F)cc(F)c3)c(=O)n(Cc3cccs3)c2n1,> 20 µM (inactive)
14,COc1ccc(Oc2ncc3nc(C)c(=O)n(C4CC4)c3n2)cc1,> 20 µM (inactive)
15,COc1cccc(Cn2c(=O)cnc3cnc(Nc4cccc(OC)c4)nc32)c1,> 20 µM (inactive)
16,N#CCCn1c(=O)c(-c2ccc(Cl)cc2)nc2cnc(Oc3ccccc3)nc21,> 20 µM (inactive)
17,O=C(c1ccncc1)N1CCC2(CCCN(Cc3ccncc3)C2)CC1,> 20 µM (inactive)
18,O=C(c1cnccn1)N1CCC2(CC1)CN(Cc1nccs1)C2,> 20 µM (inactive)
19,CS(=O)(=O)Nc1cccc(-c2cncnc2NCc2cccnc2)c1,> 20 µM (inactive)
20,CC(C)NC(=O)N1CCC2(CC1)CCN(S(C)(=O)=O)CC2,> 20 µM (inactive)

row,SMILES,Potency
1,CNc1ccnc(-c2ccccc2CN(C)C)n1,> 20 µM (inactive)
2,CN(C)C(=O)c1ccc(-c2ccc3ncnc(NCCN4CCOCC4)c3c2)cc1,> 20 µM (inactive)
3,COc1ncc2nc(-c3ccccc3)c(=O)n(CCC#N)c2n1,> 20 µM (inactive)
4,CC(=O)NCCNc1nc(-c2ccc(C(=O)N(C)C)cc2)nc2ccccc12,> 20 µM (inactive)
5,CCNc1ncc2nc(-c3cccs3)c(=O)n(C)c2n1,> 20 µM (inactive)
6,c1nc(NC2CCNCC2)c2cc(-c3ccoc3)ccc2n1,> 20 µM (inactive)
7,Cc1nc2cncnc2n(Cc2ccccc2Cl)c1=O,> 20 µM (inactive)
8,CNc1cc(-c2ccccc2C(F)(F)F)ncn1,> 20 µM (inactive)
9,COCCn1c(=O)cnc2cnc(Oc3cccc(Cl)c3)nc21,> 20 µM (inactive)
10,Cc1cccc(CNc2nc(-c3ccoc3)nc3ccccc23)c1,> 20 µM (inactive)
11,Cc1cnc(CNc2cc(-c3cccnc3)ncn2)cn1,> 20 µM (inactive)
12,COc1ccc(-c2nc3cnc(N4CCNCC4)nc3n(C3CC3)c2=O)cc1,> 20 µM (inactive)
13,O=c1c(-c2ccc(Cl)cc2)nc2cnc(N3CCOCC3)nc2n1C[C@H]1CCCO1,> 20 µM (inactive)
14,COc1ncc2nc(-c3ccc(F)cc3)c(=O)n(CCc3ccccc3)c2n1,> 20 µM (inactive)
15,O=C(c1cc(C(F)(F)F)cc(C(F)(F)F)c1)N1CCC[C@@]2(CCN(Cc3ccncc3)C2)C1,> 20 µM (inactive)
16,CC(=O)N1CCC2(CCN(Cc3ccccc3)CC2)CC1,> 20 µM (inactive)
17,CC(=O)NCCNc1ncncc1-c1ccccc1C(F)(F)F,> 20 µM (inactive)
18,O=C(c1csnn1)N1CCC2(CCCN(c3cccc(-c4ccccc4)c3)C2)CC1,> 20 µM (inactive)
19,COc1ccc2[nH]cc(CCNc3ccnc(-c4ccccc4C)n3)c2c1,> 20 µM (inactive)
20,N#Cc1ccccc1-c1ccc2ncnc(N3CCNCC3)c2c1,> 20 µM (inactive)
